Assay outcomes deposited in PubChem BioAssay by NMMLSC.
Prostate diff: activators of LNCaP prostate cell differentiation, primary screen, flow cytometry side scatter; hit rate 0.56% among 24,000; side scatter shift, % at 10 µM; 4 d;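 active = side scatter shift above 30%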;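 note: androgen-responsive LNCaP prostate cancer cells in charcoal-stripped serum medium; percent of cells past a gate set so DMSO wells show 10% shift; higher shift means more granular cells and more differentiation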
QS inhibitor: S. aureus quorum sensing inhibitors, primary screen, RNAIII-GFP reporter, flow cytometry | S. aureus RN6390 RNAIII-GFP reporter, AIP-induced, flow cytometry 3 h | hit rate 0.3% among 24,000 | AID 527, 2006 | inhibition, % at 2 µM;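 active = share of bacteria positive for the green fluorescent reporter and its mean brightness both inhibited by 50% or more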;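 note: 0% = AIP-stimulated control and 100% = unstimulated bacteria without AIP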
26S disassembly: inhibitors of ATP-driven 26S proteasome dissociation, primary screen, biochemical, bead-based flow cytometry, GFP-tagged proteasome; anti-FLAG beads, GFP-proteasome disassembly; inhibition of disassembly, % (no concentration beside the values); hit rate 0.2% among 24,000; AID 751, 2007;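 active = inhibition of disassembly above about 33%, limit read from the data; inconclusive = likely self-fluorescent, control bead median signal at least 40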;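 note: plate controls were ATP control with full disassembly for no effect and ATP-gamma-S intact proteasomes for full effect; higher percent means more bead fluorescence retained so stronger block of disassembly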
Active calls of the source: *; u = inconclusive; x = not tested or not shown. Most compounds without a hit are left out; they make up all but 0.91% or so of the library.

SMILES	Prostate diff	QS inhibitor	26S disassembly
Cc1cc(NC(=O)c2noc3c2CCc2ccccc2-3)n(-c2ccccc2)n1	35.0*	-5.2	0.3
CCOC(=O)c1[nH]c2ccc(Br)cc2c1NC(=O)CCN1CCC(C(=O)OCC)CC1	8.0	0.5	-6.3
CCOC(=O)c1c(C)[nH]c(C(=O)CSc2nc3ccccc3o2)c1C	11.0	-0.1	0.6
CNC(=O)c1cc2c(=O)n3cccc(C)c3nc2n1C	13.0	-3.2	-2.3
CCOC(=O)c1c(NC(=O)c2cc(C3CC3)on2)sc2c1CCCC2	11.0	-2.4	-2.3
Cc1cc2c(=O)n(CC(=O)NCC(=O)N3CCN(Cc4ccccc4)CC3)cnc2s1	5.0	4.3	2.6
Cc1ccc(NC(=O)c2cc(C)on2)cc1	5.0	76.1*	1.0
Cc1cccc(-c2nsc(SCC(=O)N3CCCC3)n2)c1	24.0	-2.1	1.4
Cc1noc(/C=C/c2ccco2)c1S(=O)(=O)N1CCC(C(=O)NCc2ccco2)CC1	11.0	-1.8	-0.8
O=C(NC1CCCCC1)C(c1cc2c(cc1[N+](=O)[O-])OCO2)N1CCCCC1 (stereo unspecified)	x	0.1	x
NC(=O)CSc1nc(-c2ccccc2Cl)ns1	5.0	-1.3	0.7
Cc1ccc(S(=O)(=O)c2c(C)nn(C(C)(C)C)c2OC(=O)c2ccco2)cc1	14.0	-18.6	-0.2
Cc1noc(/C=C/c2ccco2)c1S(=O)(=O)N1CCC(C(=O)N2CCc3ccccc3C2)CC1	43.0*	-2.1	41.6*
CCc1ccc(NC(=O)N(C2CCC(C)CC2)C2CCN(C(C)=O)CC2)cc1 (stereo unspecified)	14.0	-5.4	2.4
O=C(Nc1ccccc1C(F)(F)F)N1CCN(c2ccc3nnc(-c4ccc(F)cc4)n3n2)CC1	12.0	-4.8	5.4
O=C(c1ccc(N2CCN(C3CC(=O)N(c4ccc(F)cc4)C3=O)CC2)cc1)c1cccnc1 (stereo unspecified)	x	-2.0	x
CC1CCCN(C(=O)C(Cc2ccccc2)n2cccc2)C1 (stereo unspecified)	10.0	-1.5	2.2
CCN(CC)CCCNC(=O)c1cc(-c2ccc(Cl)c(Cl)c2)on1	48.0*	-5.9	1.8
CCc1ccc2[nH]c(=O)c(CN(CCCN3CCOCC3)C(=O)Nc3ccc(Cl)cc3)cc2c1	x	93.5*	x
N#Cc1c(-c2ccccc2)nc(N2CCCCCC2)[nH]c1=O	7.0	-0.8	2.7
O=C(NCCN1CCN(c2ccccc2)CC1)c1cccn2c(=O)c3ccccc3nc12	0.0	80.1*	3.0
Cc1ccc(Cn2nc(C)c(NC(=O)c3cc(-c4ccc5c(c4)OCO5)on3)c2C)cc1	9.0	1.2	0.3
CN1CCN(CCCNC(=O)c2cc3c(-c4ccc(Cl)cc4)nn(C)c3s2)CC1	57.0*	3.2	-0.8
Cn1nc(-c2ccc(Cl)cc2)c2cc(C(=O)NCC3CCCO3)sc21 (stereo unspecified)	10.0	-5.0	1.1
CCN(CC)CCCNC(=O)c1cc(-c2ccc(O)cc2)on1	12.0	-2.3	1.8
SMILES	Prostate diff	QS inhibitor	26S disassembly
COc1ccc(CNC(=O)c2cnn3c(C(F)F)cc(C)nc23)cc1OC	1.0	2.3	-0.4
COc1ccc2oc(=O)c(C(=O)N3CCN(C45CC6CC(CC(C6)C4)C5)CC3)cc2c1	18.0	8.4	1.6
COc1ccc(Cl)cc1N1CCN(CCNC(=O)Nc2ccccc2C)CC1	45.0*	0.1	-7.8
Cc1cccn2c(=O)c3cc(C(=O)NC(C)c4ccccc4)c(=N)n(CCCn4ccnc4)c3nc12 (stereo unspecified)	37.0*	2.1	-1.5
COc1ccc(Cl)c(NC(=O)NCCN2CCN(c3ccccc3)CC2)c1	18.0	0.1	-3.7
Cc1ccc(-n2nc(C(=O)NCc3ccco3)c3c4ccccc4n(C)c3c2=O)cc1	8.0	-0.8	-0.3
CCOC(=O)c1cnc2nc[nH]n2c1=O	5.0	-1.2	0.9
COc1ccc(-n2nnc3c(SCC(=O)N4CCN(c5ccccc5)CC4)ncnc32)cc1	2.0	-2.8	0.4
Cc1nnc(NCc2n[nH]c(=O)c3ccccc23)c2ccccc12	33.0*	1.6	-2.9
COc1ccc(-c2nnc3ccc(SCC(=O)N4CCN(c5ccccc5)CC4)nn23)cc1OC	6.0	-2.6	-0.9
CC(C)(C)OC(=O)N1CCC(C(=O)N2CCCCCC2)CC1	31.0*	1.2	-1.0
CC1(C)CC(=O)C(CCC(=O)c2ccccc2)C(C)(C)N1 (stereo unspecified)	2.0	-0.4	1.1
O=C(O)c1ccc2c3c(ncnc13)-c1ccccc1C2=O	3.0	1.3	-0.7
COc1ccc(C(=O)c2coc3ccc(O)c(CN4CCCC4)c23)cc1	6.0	-6.9	-0.4
Cc1ccc2[nH]c(=O)c(CN(CCN3CCOCC3)C(=O)Nc3ccc(F)cc3)cc2c1	x	-1.6	x
COC(=O)c1ccccc1S(=O)(=O)N(Cc1cc2cc3c(cc2[nH]c1=O)OCO3)C1CCCCC1	41.0*	2.5	0.1
CC1(C)Cc2ccccc2C(N)=C1C#N	4.0	0.5	-0.9
CCOc1ccc(Oc2ccc(C(F)(F)F)cc2N)cc1	x	-0.1	x
CCc1c(C)sc(NC(=O)c2cc(C)on2)c1C#N	2.0	90.5*	2.0
CCCCOc1ccccc1NC(=O)CSc1nnnn1C(C)(C)C	4.0	0.9	0.9
N=c1c(C(=O)NC2CCCC2)cc2c(=O)n3ccccc3nc2n1C1CCCC1	68.0*	-1.0	9.7
COCCCn1c(=N)c(C(N)=S)cc2c(=O)n3cccc(C)c3nc21	10.0	0.7	11.2
Cc1ccc2nc3c(cc(C(=O)NCc4ccccc4)c(=N)n3CCCn3ccnc3)c(=O)n2c1	31.0*	-5.6	1.3
COc1cccc(C2CC(c3ccccc3OC)n3nc(N)nc3N2)c1 (stereo unspecified)	8.0	-5.7	-1.8
Cc1cc(NC(=O)c2noc3c2CCCC3)no1	5.0	-1.8	-0.1
SMILES	Prostate diff	QS inhibitor	26S disassembly
O=C(CN1CCN(Cc2ccc3c(c2)OCO3)CC1)N1CCc2[nH]c3ccc(F)cc3c2C1	50.0*	-1.2	10.7
COc1ccc(Nc2nc(N3CCCC3)c3ccccc3n2)cc1	50.0*	0.6	-1.1
CC(=O)c1cccc(NC2c3ccccc3C(=O)N2Cc2ccc3c(c2)OCO3)c1 (stereo unspecified)	30.0*	1.2	-0.3
CCOC(=O)c1c(C)[nH]c(C(=O)Cn2c(=O)c3c(ncn3CC)n(Cc3ccccc3)c2=O)c1C	0.0	19.9	70.0*
COc1ccc(OC)c(Nc2nc(-c3cccs3)cs2)c1	8.0	7.7	0.7
Nc1nc(SCC(=O)N2CCCc3ccccc32)n(-c2ccccc2)n1	5.0	-1.4	0.1
Cc1nn(Cc2ccc(F)cc2)c(C)c1NC(=O)c1cc(-c2ccc3c(c2)OCO3)on1	30.0*	-4.4	-0.7
CC(C)C(=O)N1CCN(c2nc(-c3ccccc3)c3c(c2C#N)CCCC3)CC1	11.0	57.3*	1.0
COC(=O)c1nc2n(n1)C(c1ccccc1OC)C1=C(CCCC1=O)N2 (stereo unspecified)	9.0	-9.7	1.6
